Measurements taken from PubChem BioAssay (Tox21).
Several values for one entry are separate records, joined by “and”; a condition that tells them apart may be missing. Equal values may be shown once. Results filed as inconclusive are left out. A structure can be active in one record and inactive in another. Activity calls are given as the source filed them. The call rests on the fitted dose curve; in most records, active means well fitted curve in the direction sought with a large enough effect in the repeat runs; inconclusive means weak or mixed curves; inactive means no such curve, though single readings can be large; an effect the other way counts as inactive or inconclusive.

Experiments:
[1] = Human pregnane X receptor (PXR) small molecule agonists, qHTS cell viability counter screen (AID 1346977); further: nearly all actives have a fitted effect of over 50% in size; further: potency means the concentration at half of the fitted maximal effect
Procedure, shortened: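 PXR-Luc HepG2 cells (2,000/well, 5% charcoal-stripped FBS) preincubated 5 hr, then exposed to compounds 24 hr at 37 C. Viability read in the same wells by CellTiter-Fluor fluorescence, reagent added at 23 hr, 1 hr incubation.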

[2] = Caspase-3/7 induction in HepG2 cells by small molecules, qHTS assay (AID 1346978); further: nearly all actives have a fitted effect of over 15% in size; further: potency means the concentration at half of the fitted maximal effect
Procedure, shortened: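 Wild-type HepG2 cells, 2,000/well, settled 5 hr at 37 C and 5% CO2, then compound-treated for 17 hr; caspase-3/7 activity read by luminescent Caspase-Glo 3/7 after 30 min at room temperature.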

[3] = Caspase-3/7 induction in CHO-K1 cells by small molecules, qHTS assay (AID 1346980); further: nearly all actives have a fitted effect of over 15% in size
Procedure, shortened: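 Wild-type CHO-K1 cells exposed to compounds for 17hr at 37 C, 5% CO2. Caspase-3/7 activity then measured by Caspase-Glo 3/7 luminescence after 30min at room temperature.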

[4] = target: Nuclear receptor subfamily 1 group I member 2 (Homo sapiens) (UniProt O75469); assay: Human pregnane X receptor (PXR) small molecule agonists, qHTS assay (AID 1346982); further: nearly all actives have a fitted effect of over 35% in size; further: potency means the concentration at half of the fitted maximal effect
Procedure, shortened: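 After plating in 5% charcoal-stripped FBS and a 5 hr rest, PXR-Luc HepG2 cells received compounds in DMSO. Following 24 hr at 37 C, ONE-Glo was added and light output read.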

[5] = target: Nuclear receptor subfamily 1 group I member 2 (Rattus norvegicus) (UniProt Q9R1A7); assay: Rat pregnane X receptor (rPXR) activation by small molecules, qHTS assay (AID 1346983); details: rPXR luciferase reporter cells, One-Glo luminescence, 24 h; max activation: stronger effect = higher value; further: nearly all actives have a fitted effect of over 20% in size; further: potency means the concentration at half of the fitted maximal effect
Procedure, shortened: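 Cell-based rPXR activation assay: rPXR cells, 2,000 per well, rested 5hr at 37 C, then exposed to compounds in DMSO for 24 hr at 37 C. Luciferase activity read by One-Glo luminescence after 30 min at room temperature.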

[6] = target: Nuclear receptor subfamily 1 group I member 2 (Homo sapiens) (UniProt O75469); assay: CYP3A4 induction through human pregnane X receptor (PXR) by small molecules, qHTS assay (AID 1346984); further: nearly all actives have a fitted effect of over 40% in size
Procedure, shortened: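 Human PXR activation is tracked via CYP3A4 promoter-luciferase in DPX-2 (HepG2) cells. Compounds treat cells for 24hr at 37C, and luminescence is read after One-Glo.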

[7] = target: Nuclear receptor subfamily 1 group I member 2 (Homo sapiens) (UniProt O75469); assay: Human pregnane X receptor (PXR) activation by small molecules, qHTS assay (AID 1346985); further: nearly all actives have a fitted effect of over 40% in size
Procedure, shortened: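 DPX-2 cells (HepG2 co-transfected with a PXR response element and a CYP3A4-promoter luciferase construct) were seeded at 2,000 per well, rested 5 hr at 37C, then exposed to DMSO-dissolved compounds for 24 hr. Activation was read as luciferase luminescence.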

[8] = target: Cytochrome P450 2D6 (Homo sapiens) (UniProt P10635); assay: Cytochrome P450 Family 2 Subfamily D Member 6 (CYP2D6) small molecule antagonists: luciferase reporter qHTS assay (AID 1671196); further: nearly all actives have a fitted effect of over 50% in size; further: potency means the concentration at half of the fitted maximal effect
Procedure, shortened: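 Quantitative HTS of Tox21 chemicals against CYP2D6 using a luminescent proluciferin substrate. After NADPH addition, 1 h room-temperature reaction; luminescence recorded 20 min post detection reagent.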

[9] = Caspase-3/7 induction in HepG2 cells by small molecules, qHTS cell viability counter screen (AID 1346981); further: nearly all actives have a fitted effect of over 30% in size; further: potency means the concentration at half of the fitted maximal effect
Procedure, shortened: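 The parent HepG2 line is plated at 2,000 cells per well and rested 5 hr before compound pinning from DMSO stocks. Following a 16-hr treatment at 37 C, a fluorogenic live-cell substrate (CellTiter-Fluor) reports viability after 1 hr.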

[10] = Caspase-3/7 induction in CHO-K1 cells by small molecules, qHTS cell viability counter screen (AID 1346979); further: nearly all actives have a fitted effect of over 35% in size; further: potency means the concentration at half of the fitted maximal effect
Procedure, shortened: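 Wild-type CHO-K1 cells (1,500/well) treated with compound after 5 h plating; after 16 h at 37C, viability read as CellTiter-Fluor fluorescence following 1 h reagent incubation, in the same wells as the caspase read.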
On the % scale 0 is the no-effect control and ±100 the full control effect.

Chain of Nuclear receptor subfamily 1 group I member 2 (Homo sapiens) (O75469 whole entry, looked up): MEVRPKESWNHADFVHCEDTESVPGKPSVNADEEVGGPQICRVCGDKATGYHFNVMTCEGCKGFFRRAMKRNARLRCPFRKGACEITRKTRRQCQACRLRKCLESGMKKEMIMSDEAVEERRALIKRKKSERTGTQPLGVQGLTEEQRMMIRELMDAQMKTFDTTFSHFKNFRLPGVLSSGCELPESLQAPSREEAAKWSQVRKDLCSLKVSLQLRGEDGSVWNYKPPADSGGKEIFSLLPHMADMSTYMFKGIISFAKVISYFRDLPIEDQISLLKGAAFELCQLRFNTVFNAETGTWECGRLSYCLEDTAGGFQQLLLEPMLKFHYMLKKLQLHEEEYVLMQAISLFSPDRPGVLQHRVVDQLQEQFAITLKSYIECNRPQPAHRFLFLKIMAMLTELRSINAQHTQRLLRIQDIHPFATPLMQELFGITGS
Chain of Nuclear receptor subfamily 1 group I member 2 (Rattus norvegicus) (Q9R1A7 whole entry, looked up): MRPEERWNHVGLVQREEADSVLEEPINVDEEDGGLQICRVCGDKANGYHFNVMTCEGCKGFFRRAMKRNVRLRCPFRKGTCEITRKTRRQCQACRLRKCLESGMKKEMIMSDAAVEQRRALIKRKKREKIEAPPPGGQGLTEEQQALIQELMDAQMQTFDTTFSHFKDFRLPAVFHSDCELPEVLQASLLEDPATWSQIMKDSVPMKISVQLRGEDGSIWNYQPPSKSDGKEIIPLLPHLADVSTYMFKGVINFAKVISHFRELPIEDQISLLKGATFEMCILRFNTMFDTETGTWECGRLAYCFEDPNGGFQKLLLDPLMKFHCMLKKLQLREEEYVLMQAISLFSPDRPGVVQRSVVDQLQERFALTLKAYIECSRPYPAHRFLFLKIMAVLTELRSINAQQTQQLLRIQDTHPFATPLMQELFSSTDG
Chain of Cytochrome P450 2D6 (Homo sapiens) (P10635 whole entry, looked up): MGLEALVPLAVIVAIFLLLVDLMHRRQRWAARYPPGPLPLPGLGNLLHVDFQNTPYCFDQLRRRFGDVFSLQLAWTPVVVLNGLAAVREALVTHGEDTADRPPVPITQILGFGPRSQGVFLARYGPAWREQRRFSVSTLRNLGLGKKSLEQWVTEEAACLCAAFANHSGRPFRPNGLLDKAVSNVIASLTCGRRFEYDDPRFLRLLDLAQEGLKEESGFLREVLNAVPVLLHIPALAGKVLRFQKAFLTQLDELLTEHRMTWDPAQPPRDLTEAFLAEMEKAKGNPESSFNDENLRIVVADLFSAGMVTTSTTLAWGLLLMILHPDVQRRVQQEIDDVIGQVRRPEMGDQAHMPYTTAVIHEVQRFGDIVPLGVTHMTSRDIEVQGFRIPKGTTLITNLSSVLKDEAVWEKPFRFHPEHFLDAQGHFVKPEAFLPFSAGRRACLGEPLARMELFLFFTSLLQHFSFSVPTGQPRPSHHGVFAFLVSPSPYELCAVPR

Cc1c(C(N)=O)cc([N+](=O)[O-])cc1[N+](=O)[O-]
inactive: Potency [1] | Potency [2] | Potency [3] | Potency [4] | max activation [5] 0.724% | Potency [6] | Potency [7] | Potency [8]

CCCCC(CC)COP(=O)(OCC(CC)CCCC)OCC(CC)CCCC (centres undefined)
inactive and 4.86 µM (active): Potency [4]
inactive: Potency [1] | Potency [2] | Potency [8]

Clc1nc(Cl)c(Cl)c(Cl)c1Cl
inactive: Potency [1] | Potency [2] | Potency [9] | Potency [4] | Potency [8]

NC=O
inactive: Potency [1] | Potency [2] | Potency [3] | Potency [9] | Potency [4] | Potency [8]

CCCCC/C=C/C=C/C=O
inactive: Potency [1] | Potency [2] | Potency [3] | Potency [9]
inactive and 35.6 µM (active): Potency [8]
inactive and 61.1 µM (active): Potency [4]

CC(C(=O)O)c1cccc(C(=O)c2ccccc2)c1 (centres undefined)
inactive: Potency [2] | Potency [10] | Potency [3] | Potency [8]

Cc1cccc(C(=O)O)c1
13.5 µM (active) and inactive: Potency [2]
9.57 µM (active) and inactive: Potency [4]
inactive: Potency [3] | Potency [8]
active: Potency [1] 14.1 µM

CC(=O)C1(C)CC2=C(CCCC2(C)C)CC1C (centres undefined)
inactive: Potency [1] | Potency [2] | Potency [3] | Potency [4] | Potency [8]

CC(C)Oc1ccc2c(=O)c(-c3ccccc3)coc2c1
active: Potency [4] 2.98 µM and 1.06 µM | Potency [5] 0.316 µM
inactive: Potency [1] | Potency [2] | Potency [6] | Potency [8]

Cn1cnc([N+](=O)[O-])c1Sc1ncnc2nc[nH]c12
active: Potency [10] 51.1 µM | Potency [9] 48.2 µM
inactive: Potency [2] | Potency [3] | Potency [4]
44.5 µM (active) and inactive: Potency [8]

O=c1oc(=O)c2cc3c(=O)oc(=O)c3cc12
inactive: Potency [1] | Potency [2] | Potency [3] | Potency [9] | Potency [8]

c1cc(N(CC2CO2)CC2CO2)ccc1OCC1CO1 (centres undefined)
active: Potency [1] 61.1 µM | Potency [10] 48.6 µM and 27.3 µM | Potency [9] 54.5 µM and 27.3 µM | Potency [4] 48.6 µM and 24.3 µM | Potency [8] 56.4 µM

COc1ccccc1/C=C/C=O
inactive: Potency [1] | Potency [2] | Potency [9] | Potency [8]

COc1ccc(OC)c(C(O)CNC(=O)CN)c1 (centres undefined)
inactive: Potency [1] | Potency [2] | Potency [9] | Potency [4] | max activation [5] 1.02% | Potency [6] | Potency [7] | Potency [8]

Cc1c(OCC(F)(F)F)ccnc1CS(=O)c1nc2ccccc2[nH]1 (centres undefined)
active: Potency [8] 2.83 µM and 1.23 µM
inactive: Potency [1] | Potency [2] | Potency [9]

C[C@]12CC[C@H]3[C@@H](CCC4=CC(=O)CC[C@@]43C)[C@@H]1CC[C@@H]2C(=O)CO
21.7 µM (active) and inactive: Potency [4]
inactive: Potency [1] | Potency [2] | Potency [3] | Potency [6] | Potency [7] | Potency [8]

CC(=O)O[C@]1(C(C)=O)CC[C@H]2[C@@H]3C=C(Cl)C4=CC(=O)[C@@H]5C[C@@H]5[C@]4(C)[C@H]3CC[C@@]21C
61.1 µM (active) and inactive: Potency [4]
inactive: Potency [1] | Potency [2] | Potency [3] | Potency [6] | Potency [7] | Potency [8]

Oc1ccc(O)cc1
inactive: Potency [1] | Potency [2] | Potency [8]
54.2 µM (active) and inactive: Potency [4]

Cc1ccc2c(n1)Oc1ccc(C(C)C(=O)OCC(=O)N(C)C)cc1C2 (centres undefined)
inactive: Potency [1] | Potency [2] | Potency [3]
active: Potency [4] 21.1 µM and 11.9 µM | Potency [8] 38.9 µM
